Source: PubChem BioAssay
Env fusion inh: HIV envelope-mediated fusion inhibition; HeLa-JRFL Env/CEM21 cell fusion, luciferase; inhibition, % at 12.3 µM; 360,000 tested, 1.1% active;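 active = mean replicate inhibition score of at least 50 and every replicate individually at or above 50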
ALR H2O2 inh: human ALR oxidase inhibition via reduced H2O2 | purified ALR, DTT oxidation, H2O2 HRP-luminol luminescence | inhibition, % (no concentration beside the values) | 290,000 tested, 3.8% active | AID 485317;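 active = mean replicate inhibition above about 79%, with every replicate also reaching it, limit read from the data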
PglD inh: blocks C. jejuni PglD acetyltransferase activity; purified PglD enzyme, DTNB colorimetric CoA detection; 360,000 tested, 0.098% active; AID 602405; inhibition, % at 12.5 µM; in the data active = inhibition above about 16%, passing the limit was not always enough
CASP6 VEID inh: blocks human caspase-6 cleavage activity; P55212; purified caspase-6, Z-VEID-R110 cleavage fluorescence; inhibition, % at 12.5 µM; 350,000 tested, 0.53% active;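 active = mean inhibition across replicates at least about 35%, with every replicate also reaching that limit, limit read from the data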
NSD2 HMT inh: blocks human histone methyltransferase NSD2; O96028; NSD2 peptide methylation, AlphaScreen, 120 min; inhibition, % at 12.5 µM; 310,000 tested, 0.54% active; in the data active = inhibition above about 50%
Target sequence (O96028 whole entry, looked up): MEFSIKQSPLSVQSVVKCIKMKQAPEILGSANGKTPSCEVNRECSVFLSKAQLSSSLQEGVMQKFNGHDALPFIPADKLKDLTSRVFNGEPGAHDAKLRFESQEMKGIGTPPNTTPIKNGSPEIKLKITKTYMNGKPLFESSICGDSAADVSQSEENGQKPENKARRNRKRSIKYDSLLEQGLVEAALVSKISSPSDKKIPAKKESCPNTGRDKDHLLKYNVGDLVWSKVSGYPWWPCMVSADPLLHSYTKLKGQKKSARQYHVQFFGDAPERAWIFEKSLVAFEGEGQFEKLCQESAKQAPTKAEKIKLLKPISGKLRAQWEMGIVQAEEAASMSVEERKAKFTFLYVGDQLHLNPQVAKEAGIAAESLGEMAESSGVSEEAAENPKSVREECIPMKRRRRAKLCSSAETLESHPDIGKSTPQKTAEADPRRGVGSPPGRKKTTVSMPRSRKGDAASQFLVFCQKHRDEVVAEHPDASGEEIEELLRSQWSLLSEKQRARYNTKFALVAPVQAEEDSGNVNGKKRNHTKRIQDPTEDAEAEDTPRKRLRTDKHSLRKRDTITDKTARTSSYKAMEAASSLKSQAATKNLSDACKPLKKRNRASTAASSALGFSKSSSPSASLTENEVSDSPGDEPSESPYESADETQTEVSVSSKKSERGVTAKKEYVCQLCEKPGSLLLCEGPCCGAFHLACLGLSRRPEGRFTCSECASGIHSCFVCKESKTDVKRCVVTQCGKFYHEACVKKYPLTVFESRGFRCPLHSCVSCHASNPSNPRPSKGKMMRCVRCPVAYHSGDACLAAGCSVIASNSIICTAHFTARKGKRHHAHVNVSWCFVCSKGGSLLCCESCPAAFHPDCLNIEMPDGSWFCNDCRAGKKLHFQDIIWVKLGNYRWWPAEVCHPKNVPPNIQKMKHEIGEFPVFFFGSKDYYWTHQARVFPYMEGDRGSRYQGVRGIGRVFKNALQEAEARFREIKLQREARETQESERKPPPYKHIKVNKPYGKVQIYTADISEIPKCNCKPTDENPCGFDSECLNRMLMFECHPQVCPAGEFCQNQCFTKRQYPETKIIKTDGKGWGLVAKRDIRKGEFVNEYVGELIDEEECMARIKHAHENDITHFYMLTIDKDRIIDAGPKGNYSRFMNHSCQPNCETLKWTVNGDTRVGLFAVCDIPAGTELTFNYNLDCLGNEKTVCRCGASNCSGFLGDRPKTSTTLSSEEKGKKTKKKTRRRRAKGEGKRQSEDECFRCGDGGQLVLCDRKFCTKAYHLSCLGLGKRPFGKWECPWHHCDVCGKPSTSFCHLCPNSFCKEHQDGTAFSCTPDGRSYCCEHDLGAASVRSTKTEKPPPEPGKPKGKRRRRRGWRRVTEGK
CFTR F508del cor: CFTR F508del correction in bronchial cells; CFBE cells, YFP halide quenching; stimulated with forskolin plus potentiator P3; % fluorescence drop versus neutral controls; activity (quench increase), % at 7.58 µM; 350,000 tested, 0.36% active;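 active = mean added fluorescence quench of at least 8% versus neutral control, with both replicates also reaching 8%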;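 also: cells transiently co-express mutant CFTR-F508del with the halide-sensitive YFP; corrector assay measuring rescue of mutant channel to the surface after 24 h compound exposure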
Of the large screens only hits and unclear results are named; the others gave an inactive call; ! = not confirmed by another sample. This is a sample that favours compounds with a hit; in the whole collection about 4.1% have one here.

CO/N=C/c1ccc(N2CCN(C(=O)c3cccc(C(F)(F)F)c3)CC2)c([N+](=O)[O-])c1	Env fusion inh 68 (no result: CFTR F508del cor)
CC(=O)N1[C@@H]2Cn3c(ccc(-c4ccc(F)cc4)c3=O)[C@H]1[C@@H](C(=O)N(C)C)[C@@H]2CO	none (no result: Env fusion inh, ALR H2O2 inh, NSD2 HMT inh, CFTR F508del cor)
Nc1c2c(nc3ccccc13)CCCC2	CFTR F508del cor 16.5! (no result: NSD2 HMT inh)
Cc1nc2cc(Cc3ccccc3)ccc2o1	none (no result: ALR H2O2 inh, PglD inh)
CN(C)C(=O)c1ccc(-c2ccc3c(c2)[C@H]2[C@H](CCN2C(=O)c2cnccn2)[C@@H](CO)N3)cc1	none (no result: Env fusion inh, ALR H2O2 inh, NSD2 HMT inh)
COc1ccc(C(=O)N/N=C(/C)c2ccc(N3CCCCC3)cc2)cc1	ALR H2O2 inh 92 (no result: PglD inh, CASP6 VEID inh, CFTR F508del cor)
CN(C)CCn1c2c(c(SCC(=O)Nc3cccc4ccccc34)nc1=O)CCC2	none
CCN(CC)CCCNC(=O)c1ccc2c3n(nc2c1)-c1ccc(Cl)cc1CO3	ALR H2O2 inh 99 (no result: NSD2 HMT inh)
O=C1/C(=C\c2cccc(O)c2O)SC(=S)N1Cc1ccccc1	NSD2 HMT inh 52 (no result: ALR H2O2 inh)
COc1cc(/C=C/C(=O)c2cccc([N+](=O)[O-])c2)cc(OC)c1OC	ALR H2O2 inh 96 (no result: PglD inh, CFTR F508del cor)
CC(=O)Nc1ccc(SC[C@H](Cc2ccccc2)N2CC[C@@H](O)CCC2=O)cc1	ALR H2O2 inh 99 (no result: NSD2 HMT inh)
Cc1ccc(-c2nnn(CC(=O)N(CC3CCCO3)C(C(=O)NC(C)(C)C)c3ccc(F)cc3)n2)o1 (stereo unspecified)	Env fusion inh inconclusive, ALR H2O2 inh 99 (no result: CASP6 VEID inh, CFTR F508del cor)
CCOc1ccc2c(c1)nc(SCC(=O)c1cccs1)n2C	ALR H2O2 inh 97 (no result: Env fusion inh, CFTR F508del cor)
Cc1ccc(S(=O)(=O)Nc2ccc3c(c2)C(=O)N([C@@H](C)CO)C[C@@H](C)[C@H](CN(C)S(=O)(=O)c2ccc(F)cc2)OCCCC[C@H](C)O3)cc1	none (no result: ALR H2O2 inh, NSD2 HMT inh)
Cc1ccccc1SCC(=O)OCC(=O)Nc1ccc(N(C)C)cc1	ALR H2O2 inh 99 (no result: PglD inh)
COc1ccc(OC)c(C(c2nnnn2C2CCCC2)N2CCN(c3ccccc3)CC2)c1 (stereo unspecified)	none (no result: Env fusion inh, CASP6 VEID inh, CFTR F508del cor)
OC1CCN(Cc2cccc(Oc3ccccc3)c2)CC1	ALR H2O2 inh 98 (no result: CASP6 VEID inh, CFTR F508del cor)
CC(Nc1ccc(Cl)cc1)c1cc(Cl)ccc1O (stereo unspecified)	ALR H2O2 inh 99.1 (no result: Env fusion inh, CASP6 VEID inh, CFTR F508del cor)
C[C@@H]1CN([C@H](C)CO)C(=O)c2cccc(NS(=O)(=O)c3ccc(F)cc3)c2O[C@H]1CN(C)S(=O)(=O)c1ccccc1	none (no result: ALR H2O2 inh, CASP6 VEID inh, NSD2 HMT inh)
CN(C)C(=O)c1ccc(-c2ccccc2[C@@H]2[C@H](C#N)N(C(=O)C3CCCC3)[C@H]2CO)cc1	none (no result: Env fusion inh, ALR H2O2 inh, PglD inh, NSD2 HMT inh)
C[C@@H]1CN([C@H](C)CO)C(=O)c2cc(Br)cnc2O[C@H]1CN(C)CC1CCCC1	CASP6 VEID inh 61.9 (no result: ALR H2O2 inh, NSD2 HMT inh)
CC[C@]1(C(=O)OC)[C@H]2C(=O)N(Cc3ccccc3)C(=O)[C@H]2[C@H]2CN=C(SCC(=O)c3ccccc3)N21	Env fusion inh 72 (no result: ALR H2O2 inh, NSD2 HMT inh)
CO[C@@H]1CN(C)C(=O)c2ccc(NC(=O)c3ccccc3)cc2OC[C@@H](C)N(C(=O)CN(C)C)C[C@H]1C	none (no result: ALR H2O2 inh, NSD2 HMT inh)
C[C@@H]1CN([C@H](C)CO)S(=O)(=O)c2ccc(C#C[C@@H](C)O)cc2O[C@H]1CN(C)C(=O)c1ccccc1	none (no result: ALR H2O2 inh, NSD2 HMT inh)
Cn1c(SCC(=O)NC2CCCC2)nnc1-c1ccncc1	none (no result: CASP6 VEID inh)
O=C(/C=C/c1ccc(O)cc1)c1ccc(NC2=C(N3CCCCC3)C(=O)c3ccccc3C2=O)cc1	none (no result: Env fusion inh)
Cc1cc(N2CCCC2)ccc1NC(=O)CN1C(=O)NC(C)(c2ccccc2)C1=O (stereo unspecified)	ALR H2O2 inh 99
Cc1cc(OCC(=O)NNC(=S)NC(=O)c2ccc(Br)o2)ccc1Cl	ALR H2O2 inh 88
COCCOC(=O)C1=C(C)NC2=C(C(=O)CCC2)C1c1ccc(N(C)C)cc1 (stereo unspecified)	ALR H2O2 inh 100 (no result: CASP6 VEID inh, CFTR F508del cor)
O=C(c1ccccc1F)N1CC(=O)N2[C@H](CO)[C@@H](c3ccc(C#Cc4ccc(F)cc4)cc3)[C@H]2C1	none (no result: Env fusion inh, ALR H2O2 inh, PglD inh, NSD2 HMT inh)
CCc1ccc2c(CN3CCc4ccccc43)cc(=O)oc2c1	none (no result: Env fusion inh, CASP6 VEID inh, CFTR F508del cor)
Cc1ccc(-c2cnc3c(c2)C(=O)N([C@@H](C)CO)C[C@H](C)[C@@H](CN(C)C(=O)Cc2ccccc2)O3)cc1	none (no result: ALR H2O2 inh, NSD2 HMT inh)
CN(C)c1ccc(N/C=C/C(=O)C(C)(C)C)cc1	ALR H2O2 inh 99 (no result: Env fusion inh, CASP6 VEID inh, CFTR F508del cor)
CN1C(=O)c2cc(NS(=O)(=O)c3ccc(F)cc3)ccc2OC[C@@H]2O[C@@H](CC(=O)O)CC[C@@H]21	none (no result: ALR H2O2 inh, NSD2 HMT inh)
COc1ccc2sc3cccc(NCCN(C)C)c3c(=O)c2c1	CFTR F508del cor 12 (no result: ALR H2O2 inh, PglD inh)
O=C(NC1CC1)C1Nc2ccc(OC(F)(F)F)cc2C2C=CCC12 (stereo unspecified)	none (no result: CASP6 VEID inh, NSD2 HMT inh)
